# Source: ChEMBL document CHEMBL3433997, “St. Jude Leishmania screening dataset” (2016)
# Target: Solute carrier family 2, facilitated glucose transporter member 1 (Homo sapiens) (UniProt P11166)
# Assay: ST_JUDE_LEISH: Cytotoxicity at 2uM final concentration against transgenic Leishmania Mexicana promastigotes LmGLUT1 that are glucose transport deficient and complemented with the human glucose transporter GLUT1. Activity is measured by DNA content using SYBR green in vitro
# Format: functional
# Sequence of Solute carrier family 2, facilitated glucose transporter member 1 (Homo sapiens) (P11166 whole entry): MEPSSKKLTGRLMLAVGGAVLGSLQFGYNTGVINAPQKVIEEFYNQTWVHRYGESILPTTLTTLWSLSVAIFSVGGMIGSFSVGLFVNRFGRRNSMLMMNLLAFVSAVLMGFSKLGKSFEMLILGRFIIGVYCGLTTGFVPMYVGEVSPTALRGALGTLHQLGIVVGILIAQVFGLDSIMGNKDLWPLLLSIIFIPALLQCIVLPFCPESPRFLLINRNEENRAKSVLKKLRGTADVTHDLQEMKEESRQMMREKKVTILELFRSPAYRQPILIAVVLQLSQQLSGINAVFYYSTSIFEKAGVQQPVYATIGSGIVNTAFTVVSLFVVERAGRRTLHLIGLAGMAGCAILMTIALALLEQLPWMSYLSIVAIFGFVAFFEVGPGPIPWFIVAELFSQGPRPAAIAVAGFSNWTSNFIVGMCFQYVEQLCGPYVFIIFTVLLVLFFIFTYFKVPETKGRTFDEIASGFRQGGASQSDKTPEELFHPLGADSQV
row,SMILES,inhibition [%]
1,CCc1c(CCNCCCCCCNCc2ccc3c(c2CC)OCO3)ccc(OC)c1OC,10.6
2,Clc1ccc2c(NN=Cc3cccs3)ccnc2c1,1.34
3,N#Cc1c(-c2ccccc2)cn2c1[nH]c(=O)c1ccccc12,-1.7
4,Nc1ccc(-c2ccc3ccnc(N)c3c2)cn1,1.94
5,OCCN1CCN(C(=S)Nc2ccccc2)CC1,4.19
6,O=C(NCCN1CCOCC1)c1csc(C2CCCN(C(=O)c3ccc(O)c(-c4cc(Cl)cc(Cl)c4)c3)C2)n1 (configuration not stated),8.92
7,c1cc(CNc2ncc(-c3ccsc3)c(-c3nccs3)n2)ccn1,7.08
8,COc1ccc(CNC2CCN(C)CC2)cc1-c1ccc(S(=O)(=O)NCCc2ccccn2)c(F)c1,3.16
9,CC(C)c1ccc(CN2CCC(CNC(=O)c3cc(-c4ccccc4F)cs3)C2)cc1 (configuration not stated),4.5
10,O=c1cc(NCCC2CC=CCN2Cc2ccc(Cl)c(Cl)c2)[nH]c2ccccc12 (configuration not stated),1
11,CC(=O)N1N=C(c2ccc(Cl)cc2)Sc2c1nc(-c1ccccc1)n2C(C)=O,2.66
12,Cc1cc(NC(c2ccc(Cl)cc2)c2ccc3cccnc3c2O)no1 (configuration not stated),16.6
13,OC(CNC1CCCCC1)Cn1c2ccc(Br)cc2c2cc(Br)ccc21 (configuration not stated),0.51
14,C#CCNCc1ccc(-c2ccc(-c3nc4cc(C(F)(F)F)ccc4[nH]3)s2)cc1,0.44
15,Cc1nc(C)c(CC(=O)Nc2ccc(-c3ccc(-c4nc5cc(C(F)(F)F)ccc5[nH]4)s3)cc2)s1,2.35
16,O=c1ccc(-c2nc3cc(Cl)c(Cl)cc3n2Cc2ccc(Cl)cc2Cl)c[nH]1,-0.54
17,COc1ccc(Nc2nccc(N3CCC(NC(=O)Nc4cccc(OC)c4)C3)n2)cc1 (configuration not stated),0.29
